# Tests used:
# Conditions in all cases: concentration: 1 μM,replicates: in singlicate; n = 1
# IKK-alpha = tested on: T1, IKK-alpha
# T1 construct: gene CHUK
# IKK-beta = tested on: T2, IKK-beta
# T2 construct: gene IKBKB
# IKK-epsilon = tested on: T3, IKK-epsilon
# T3 construct: gene IKBKE
# INSRR = tested on: INSRR
# INSR = tested on: INSR
# IRAK1 = tested on: IRAK1
# IRAK3 = tested on: IRAK3
# IRAK4 = tested on: IRAK4
# ITK = tested on: ITK
# [1] = tested on: JAK1(JH1domain-catalytic)
# 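Further: KINOMEscan kinase panel screen.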
SMILES,%Inh (IKK-alpha) [%],%Inh (IKK-beta) [%],%Inh (IKK-epsilon) [%],%Inh (INSRR) [%],%Inh (INSR) [%],%Inh (IRAK1) [%],%Inh (IRAK3) [%],%Inh (IRAK4) [%],%Inh (ITK) [%],%Inh [1] [%]
CC(C(=O)NC1CCN(c2ccnc(Nc3ccc(F)cc3)n2)C1)c1ccc(Cl)cc1 (stereo not shown) [GSK1379713],0,0,0,10,0,0,0,0,10,5
CN(c1ccccc1CNc1nc(Nc2ccc3c(c2)CC(=O)N3)ncc1C(F)(F)F)S(C)(=O)=O,0,0,35,69,93.5,26,65,27,56,74
Cn1cc(-c2cccc3c(N)c(C(N)=O)nnc23)cn1,28,39,0,9,19,31,9,17,15,9
C[C@@H](Oc1cc(-n2cnc3cc(-c4ccncc4)ccc32)sc1C(N)=O)c1ccccc1Cl [GSK479719],37,50,0,0,0,48,0,26,11,0
CCn1c(-c2nonc2N)nc2cncc(CNC3CCNCC3)c21.Cl [SB-747651],39,27,5,0,14,56,0,41,9,15
Cc1ccc(Nc2ccnc(Nc3ccc4c(c3)CS(=O)(=O)C4)n2)cc1O.Cl [GW579362],62,87,91,22,53,99.1,91,87,38,92.4
Cn1ccc2ncnc(Oc3ccc(NC(=O)Nc4cccc(C(F)(F)F)c4)c(F)c3)c21,44,0,0,6,2,0,0,0,3,11
Cn1ccc2ncnc(Oc3ccc(NC(=O)Nc4cc(C(C)(C)C)on4)c(Cl)c3)c21,17,9,0,19,20,61,17,33,16,6
OCCn1cc(-c2cnc3nnn(Cc4ccc5ncccc5c4)c3n2)cn1,3,0,0,0,0,0,0,0,0,0
CN1CCN(CCCNc2nccc(-c3c(-c4ccc(F)cc4)nn4cc(C(N)=O)ccc34)n2)CC1 [GW622475],0,0,39,0,2,29,0,11,10,5
O=C(Nc1n[nH]c2cc(-c3ccco3)ccc12)C1CC1 [SB-737447],0,0,0,5,2,0,0,0,0,2
N#Cc1cccc(C(=O)NC2CCN(c3ccnc(Nc4ccc(F)cc4)n3)C2)c1 (stereo not shown) [GSK1379708],16,16,0,0,4,17,27,2,2,17
COc1cc2nccc(Nc3ccc(Oc4ccccc4)cc3)c2cc1OC.Cl [GI261656],0,0,35,0,0,0,0,0,0,8
Cc1ccn2nc(-c3ccc(F)cc3)c(-c3ccncc3)c2c1.Cl [GW457859],0,0,16,0,0,13,0,0,0,16
COC(=O)c1cccc(NC(=O)NC2CCN(c3ccnc(NCc4ccc(F)cc4)n3)CC2)c1 [GSK1379860],26,8,0,0,0,0,0,12,15,8
CC(=O)Nc1nc2cnc(Nc3cc(NC(=O)c4cccc(CC(C)(C)C#N)c4)ccc3C)nc2s1,0,1,28,4,16,9,27,8,0,27

SMILES,%Inh (IKK-alpha) [%],%Inh (IKK-beta) [%],%Inh (IKK-epsilon) [%],%Inh (INSRR) [%],%Inh (INSR) [%],%Inh (IRAK1) [%],%Inh (IRAK3) [%],%Inh (IRAK4) [%],%Inh (ITK) [%],%Inh [1] [%]
Cn1ccc2ncnc(Oc3ccc(NC(=O)Nc4cccc(C(F)(F)F)c4)c(Cl)c3)c21,53,19,6,0,16,0,0,0,1,0
CCn1c(-c2nonc2N)nc2cncc(Br)c21 [SB-738004],12,0,26,0,0,63,0,0,0,18
O=C1NCCc2[nH]c(-c3ccncc3)cc21,88,40,2,0,8,98.6,0,0,0,6
CN(c1cccc(CNc2nc(Nc3ccc4c(c3)CC(=O)N4)ncc2C(F)(F)F)c1)S(C)(=O)=O,24,14,19,21,48,48,22,0,26,43
CNC(=O)c1ccccc1Nc1nc(Nc2cccc(CS(C)(=O)=O)c2)ncc1C.O=CO [GSK1520489],61,37,73,92.6,96,99.7,98.3,98.1,100,84
CN(c1ccc2c(c1)nc(NCc1ccc(F)cc1)n2C)c1ccnc(Nc2ccc(CS(C)(=O)=O)cc2)n1.Cl [GW813244],15,0,0,15,27,49,1,0,0,38
CS(=O)(=O)Nc1ccc(-c2ccnc3[nH]ccc23)cc1 [GSK993273],89,99.1,34,0,0,61,49,24,13,70
C[C@@H]1CCN(C(=O)N2CCCC2)C[C@@H]1N(C)c1ncnc2[nH]ccc12,23,19,17,12,0,6,8,0,0,99.6
NC(=O)c1ccc(-c2cc3ncnc(SCC(=O)O)c3s2)cc1,0,0,0,0,0,70,9,0,0,0
O=C(NOCC1CC1)c1cc(Br)c(F)c(F)c1Nc1ccc(I)cc1Cl,0,0,0,0,0,0,0,0,2,7
Cc1ccc(C(=O)Nc2ccc(Oc3ccc4nc(NC(=O)C5CC5)cn4c3)c(F)c2)c(=O)n1-c1ccccc1,61,56,0,0,0,0,44,0,57,14
Cc1cccc(-c2nc(Nc3ccncc3)c3sccc3n2)n1 [GW869641],32,22,0,5,31,18,0,0,12,0
Cc1n[nH]c2cc(Nc3ccnc(Nc4cccc(CN5CCOCC5)c4)n3)ccc12 [GW682569],0,25,38,0,7,79,89,87,1,48
COC(=O)Nc1nc2cc(Oc3ccc(NC(=O)Nc4cc(C(F)(F)F)ccc4Cl)cc3)ccc2[nH]1.Cl [GW697465],35,16,0,0,0,23,0,8,12,21
CCN1CCN(CCCC(=O)Nc2n[nH]c3nc(-c4ccc(O)cc4)c(Br)cc23)CC1 [SB-731579],0,0,0,0,0,0,0,0,98.8,23

# — publication PMC5540273 (PLoS ONE, 2017)
